Screening data as filed in PubChem.
In the library only some 19% were active in any assay of this set; here they are far more common.
TDP1 cell CPT = DT40-hTDP1 cell growth loss with CPT; chicken DT40 Tdp1-/-;hTDP1 cells + 20 nM CPT, ATP luminescence, 48 h; Potency, µM (highest dose often 46.2 µM), inactives show top-dose activity change, negative = growth inhibition, actives largely listed as inhibitors; actives 12% (n = 420,000); further: nearly all actives have a fitted effect of over 55% in size
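Cell growth measured by CellTiter-Glo luminescence after a minimum 48 h, 37 C compound exposure with 20 nM CPT in Tdp1-knockout DT40 cells stably expressing hTDP1, seeded 400/well; qHTS titration format.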
KB-3-1 cytotox = KB-3-1 parental cell cytotoxicity; actives 1.4% (n = 400,000); Potency, µM (doses to about 46.1 µM), hits mostly cytotoxic; AID 1347075; KB-3-1 viability, CellTiter-Glo ATP luminescence, 72 h; further: nearly all actives have a fitted effect of over 60% in size
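Screening of KB-3-1 cells (DMEM, 10% FBS, phenol-red free) ran from lowest to highest compound concentration; after 72 h at 37 °C viability was read luminescently and curves fitted.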
HT1080 IDH1KD tx = toxicity to HT-1080 IDH1 knockdown cells (counter line). HT-1080 IDH1 knockdown viability, ATP luminescence, 48 h. Potency, µM (doses to about 46.1 µM), without a hit: top-dose activity, negative = toxicity, hits mostly cytotoxic. actives 2% (n = 360,000). AID 686971;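 further: 0% = DMSO wells and -100% = cell-free medium wells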
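IDH1KD HT-1080 cells, 750/well, RPMI + 5% FBS; compound pinned after 2 h settling; 48 h, 37 °C; CellTiter-Glo luminescence; % activity normalised to DMSO and no-cell wells; curves fitted, classed by r2 and efficacy.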
KB-V1 MDR tox = KB-V1 MDR subline cytotoxicity. KB-V1 MDR cells viability, CellTiter-Glo, 72 h. Potency, µM (doses to about 46.1 µM), actives largely listed as cytotoxic. actives 3.4% (n = 400,000). AID 1347076; further: nearly all actives have a fitted effect of over 60% in size
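KB-V1 MDR subline cells in DMEM (phenol-red free, 10% FBS) exposed to compounds in qHTS concentration series for 72 h at 37 degrees C. Viability read by CellTiter-Glo luminescence; concentration-effect curves fitted after normalization and correction.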
TDP1 cell noCPT = qHTS for Inhibitors of human tyrosyl-DNA phosphodiesterase 1 (TDP1): qHTS in cells in absence of CPT; DT40 Tdp1-/- hTDP1 cells, no CPT, ATP luminescence, 48 h; Potency, µM (highest dose often 46.2 µM), without a hit: top-dose activity change, negative = growth inhibition, most hits filed as inhibitors; actives 15% (n = 420,000); further: nearly all actives have a fitted effect of over 55% in size
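Chicken DT40 Tdp1-/- cells stably complemented with human TDP1 were seeded at 400 cells/well with DMSO in place of 20 nM camptothecin. After compound pinning, cells grew at least 48 hr at 37 °C; viability read by CellTiter-Glo luminescence.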
HT1080-NT tox = kills 2HG-producing HT-1080-NT fibrosarcoma cells | HT-1080-NT fibrosarcoma viability, CellTiter-Glo ATP luminescence, 48 h | actives 1.6% (n = 360,000) | Potency, µM (doses to about 46.1 µM), without a hit: at the top dose activity, negative = less viability, actives largely listed as cytotoxic;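 further: NT is the 2HG producing partner of a matched IDH1 knockdown line; 0% = DMSO-treated cells and -100% = media-only wells without cells; nearly all actives have a fitted effect of over 55% in size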
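Compounds were tested in concentration-response format on HT-1080-NT cells for 48 hours at 37 degrees C. Cell viability came from CellTiter-Glo luminescence; curves were classified by r2, response magnitude and activity.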
Numbers without * were called inactive. The call rests on the fitted dose curve; in most records, active means well fitted curve in the direction sought with a large enough effect; inconclusive means small, poorly fitted or top-dose-only effect, or another doubt; inactive means no such curve, though single readings can be large; an effect the other way counts as inactive or inconclusive. Unless noted, on the % scale 0 is the no-effect control and ±100 the full control effect; potency means the concentration at half of the fitted maximal effect.

What do the screens show for `CCN(CCCNC(=O)c1cc2cc3ccc(OC)cc3nc2s1)c1cccc(C)c1`?
TDP1 cell CPT: inconclusive; KB-3-1 cytotox: inactive; KB-V1 MDR tox: inactive; TDP1 cell noCPT: inconclusive

What do the screens show for `COc1cccc(Nc2ccc3cc(S(=O)(=O)N4CCC(C)CC4)ccc3n2)c1`?
TDP1 cell CPT: inconclusive; KB-3-1 cytotox: inconclusive; KB-V1 MDR tox: inconclusive; TDP1 cell noCPT: 15µM*

Results for Cn1cc(Br)c(C(=O)n2cc(Br)cn2)n1 ?
TDP1 cell CPT: inconclusive; KB-3-1 cytotox: inactive; HT1080 IDH1KD tx: 2%; KB-V1 MDR tox: inactive; TDP1 cell noCPT: -12%; HT1080-NT tox: 0%

Results for Cc1ccc(S(=O)(=O)N2CCN(C(=O)C3CCN(C(=O)c4ccccc4C)CC3)CC2)cc1C ?
TDP1 cell CPT: inconclusive; KB-3-1 cytotox: inactive; HT1080 IDH1KD tx: -10%; KB-V1 MDR tox: inconclusive; TDP1 cell noCPT: inconclusive; HT1080-NT tox: -4%

How did O=c1c2c([nH]c3ccccc13)CCCCCC2 do in these assays?
TDP1 cell CPT: 23µM*; KB-3-1 cytotox: inactive; HT1080 IDH1KD tx: -12%; KB-V1 MDR tox: inconclusive; TDP1 cell noCPT: 16µM*; HT1080-NT tox: 2%

How did Cc1ccc2c(c1)N(CC(=O)N1CCN(c3nc4ccccc4s3)CC1)C(=O)C(C)O2 (stereo unspecified) do in these assays?
TDP1 cell CPT: inconclusive; KB-3-1 cytotox: inconclusive; HT1080 IDH1KD tx: inconclusive; KB-V1 MDR tox: inactive; TDP1 cell noCPT: inconclusive; HT1080-NT tox: 4%

Results for C=CC[C@H](CC(=O)OC(C)(C)C)C(=O)OC[C@@H]1CCCN1C(=O)[C@H](CC=C)CC(=O)N[C@H](CO)Cc1ccccc1 ?
TDP1 cell CPT: 26µM*; KB-3-1 cytotox: inactive; HT1080 IDH1KD tx: -2%; KB-V1 MDR tox: inactive; TDP1 cell noCPT: inconclusive; HT1080-NT tox: 0%

How did COCn1c(-c2ccc(OC)cc2)nc2ccccc21 do in these assays?
TDP1 cell CPT: -11%; KB-3-1 cytotox: inactive; HT1080 IDH1KD tx: -22%; KB-V1 MDR tox: inactive; TDP1 cell noCPT: -27%; HT1080-NT tox: -17%

What do the screens show for `C=CC[C@@H](CC(=O)OC(C)(C)C)C(=O)OC[C@@H]1CCCN1C(=O)[C@@H](CC=C)CC(=O)N[C@H](CO)Cc1ccccc1`?
TDP1 cell CPT: 23µM*; KB-3-1 cytotox: inactive; HT1080 IDH1KD tx: -2%; KB-V1 MDR tox: inactive; TDP1 cell noCPT: inconclusive; HT1080-NT tox: -1%

What do the screens show for `Cn1c(-c2c(N)n(-c3ccccc3)c3nc4ccccc4nc23)nc2ccccc21`?
TDP1 cell CPT: 12µM*; KB-3-1 cytotox: inactive; HT1080 IDH1KD tx: -17%; KB-V1 MDR tox: inconclusive; TDP1 cell noCPT: inconclusive; HT1080-NT tox: -13%

How did COC(=O)C1=C(C)OC(N)=C(C#N)C1c1cccnc1 (stereo unspecified) do in these assays?
TDP1 cell CPT: 21µM*; KB-3-1 cytotox: inactive; HT1080 IDH1KD tx: 10%; KB-V1 MDR tox: inactive; TDP1 cell noCPT: inconclusive; HT1080-NT tox: 10%

How did COc1ccc(C2OC34CCCCC3C(C#N)(C#N)C2(C#N)C(=N)O4)cc1 (stereo unspecified) do in these assays?
TDP1 cell CPT: 5.8µM*; KB-3-1 cytotox: inactive; HT1080 IDH1KD tx: 2%; KB-V1 MDR tox: inactive; TDP1 cell noCPT: 7.3µM*; HT1080-NT tox: 11%

Results for Cc1cnc(C(=O)OCC(=O)c2ccc(-c3ccccc3)cc2)cn1 ?
TDP1 cell CPT: 0%; KB-3-1 cytotox: inactive; HT1080 IDH1KD tx: 0%; KB-V1 MDR tox: inactive; TDP1 cell noCPT: -4%; HT1080-NT tox: -3%

How did O=C(O)c1c(Cl)cccc1Nc1ccccc1 do in these assays?
TDP1 cell CPT: -10%; KB-3-1 cytotox: inactive; HT1080 IDH1KD tx: -3%; KB-V1 MDR tox: inactive; TDP1 cell noCPT: 23µM*; HT1080-NT tox: -5%

Results for O=[N+]([O-])c1ccc(-c2c(-c3ccccc3)ncc3cc(F)ccc23)cc1 ?
TDP1 cell CPT: 15µM*; KB-3-1 cytotox: inactive; HT1080 IDH1KD tx: -28%; KB-V1 MDR tox: inactive; TDP1 cell noCPT: 18µM*; HT1080-NT tox: inconclusive

How did OCC[n+]1ccc(/C=C/c2c[nH]c3ccccc23)cc1 do in these assays?
TDP1 cell CPT: 6.5µM*; KB-3-1 cytotox: inconclusive; HT1080 IDH1KD tx: -9%; KB-V1 MDR tox: inactive; TDP1 cell noCPT: 5.8µM*; HT1080-NT tox: -2%

Results for CC(=O)Nc1ccc(Cl)cc1C1COC(=O)C1=N (stereo unspecified) ?
TDP1 cell CPT: 3%; KB-3-1 cytotox: inactive; HT1080 IDH1KD tx: 16%; KB-V1 MDR tox: inactive; TDP1 cell noCPT: 5%; HT1080-NT tox: 18%

What do the screens show for `CCc1cnc2c(c1SCC(=O)Nc1cc(Cl)ccc1OC)c(=O)n(C)c(=O)n2C`?
TDP1 cell CPT: -1%; KB-3-1 cytotox: inactive; KB-V1 MDR tox: inactive; TDP1 cell noCPT: 2%

What do the screens show for `O=C(c1ccccc1)N1CCC(c2nc(-c3ccc(S(=O)(=O)NCC4CCCO4)cc3)no2)CC1` (stereo unspecified)?
TDP1 cell CPT: 10µM*; KB-3-1 cytotox: 8.2µM*; HT1080 IDH1KD tx: -3%; KB-V1 MDR tox: 9.2µM*; TDP1 cell noCPT: 10µM*; HT1080-NT tox: inconclusive

Results for CCN(C)C(=O)Oc1cccc([C@H](C)N(C)C)c1 ?
TDP1 cell CPT: -11%; TDP1 cell noCPT: -11%

What do the screens show for `COc1ccc(C(=O)Nc2nc3n(n2)C(c2ccc(F)cc2)C=C(c2ccc(Cl)cc2)N3)cc1` (stereo unspecified)?
TDP1 cell CPT: 15µM*; KB-3-1 cytotox: inactive; KB-V1 MDR tox: inactive; TDP1 cell noCPT: 7.3µM*

How did CC1(C(=O)O)CCCN(C(=O)c2cc3ccccc3s2)C1 (stereo unspecified) do in these assays?
TDP1 cell CPT: 2%; KB-3-1 cytotox: inactive; HT1080 IDH1KD tx: 13%; KB-V1 MDR tox: inactive; TDP1 cell noCPT: 5%; HT1080-NT tox: 18%

What do the screens show for `CCN(CC)C(=O)c1cccc(-c2csc(C(NC(C)=O)c3cccc(OC)c3)n2)c1` (stereo unspecified)?
TDP1 cell CPT: inconclusive; KB-3-1 cytotox: inactive; HT1080 IDH1KD tx: 6%; KB-V1 MDR tox: inconclusive; TDP1 cell noCPT: inconclusive; HT1080-NT tox: -8%

Results for CCOC(=O)C1=CN(Cc2cccc(-c3ccc4c(c3)OCO4)c2)S(=O)(=O)N(C)C1C (stereo unspecified) ?
TDP1 cell CPT: inconclusive; KB-3-1 cytotox: inactive; HT1080 IDH1KD tx: 3%; KB-V1 MDR tox: inactive; TDP1 cell noCPT: 23µM*; HT1080-NT tox: 1%
